ATXN viability = Viability Counterscreen for Primary qHTS for Inhibitors of ATXN expression; S2 cells (HEK-293 line with an ATXN2-luciferase reporter) viability, CellTiter-Fluor protease fluorescence, 24 h; Potency, µM (highest dose often 56.7 µM), most hits filed as cytotoxic; hit rate 0.49% among 400,000; further: nearly all actives have a fitted effect of over 40% in size
PINK1 modulator = A Quantitative High throughput Screen to Identify Chemical Modulators of PINK1 Expression | hit rate 0.2% among 410,000 | Potency, µM (doses to about 76.6 µM), usual class: activators | AID 624263, 2012 | PINK1 immunofluorescence, high-content cytometry, 24 h; active means well fitted activation curve with a large enough effect; inconclusive means small, poorly fitted or top-dose-only effect; cell line not stated here; further: nearly all actives have a fitted effect of over 65% in size
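Decision-based qHTS: stable cells, 24 h exposure to five compound concentrations, CCCP as control. Fixed cells stained for PINK1 plus nuclear, mitochondrial and cell markers, cytometer read.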
ATXN2 expr inh = Primary qHTS for Inhibitors of ATXN expression; HEK-293 ATXN2-luciferase reporter, luminescence, 24 h; AID 1745845, 2022; hit rate 0.72% among 360,000; Potency, µM (doses to about 57 µM), hits mostly inhibitors; further: nearly all actives have a fitted effect of over 55% in size
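qHTS (up to 57 uM final) was run with 24 h compound exposure of reporter cells at 37 °C. Each well was multiplexed: SteadyGlo luminescence measured ATXN2-luciferase expression after a fluorogenic Gly-Phe-AFC viability readout (25 uM final).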
IL-1B inflam inh = qHTS for Inhibitors of Inflammasome Signaling: IL-1-beta AlphaLISA Primary Screen; THP-1 LPS/ATP IL-1B secretion, AlphaLISA, 16 h; hits give low values; activity change, % at 57.5 µM; hit rate 4.7% among 360,000; AID 743279, 2014; in the data active means activity change below about -50%; inconclusive means mostly about -30% to -49%
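Secreted IL-1B measured by AlphaLISA bead assay after 16 h compound exposure of THP-1 cells; compounds (final up to 57.5 uM) added 1 h before LPS (250 ng/mL) and ATP (1.25 mM) stimulation; lower signal means less secretion.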
SW480 rereplic = A quantitative high throughput screen for small molecules that induce DNA re-replication in SW480 colon adenocarcinoma cells. SW480 DNA re-replication, Hoechst DNA content imaging, 48 h. Potency, µM (doses to about 46.1 µM), hits mostly activators. hit rate 1.8% among 340,000. AID 624297, 2012; further: nearly all actives have a fitted effect of over 55% in size
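Hoechst fluorescence of nuclei (405 nm excitation, 500-530 nm emission) measured by plate-scanning imager after 48 hr compound exposure at 37 C; re-replication scored as increased number of nuclei with elevated intensity.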
MCF10A rereplic = A quantitative high throughput screen for small molecules that induce DNA re-replication in MCF 10a normal breast cells | AID 624296, 2012 | MCF 10A DNA re-replication, Hoechst nuclear intensity, 48 h | Potency, µM (top dose mostly 46.1 µM), actives largely listed as activators | hit rate 2.9% among 350,000; further: nearly all actives have a fitted effect of over 50% in size
A number is an active result; . = inactive; ? = inconclusive; / = no result given; [ ] = remark or other dose. Only some compounds are listed: those with a hit (about 7.1% of all), similar ones and a draw of the others. Unless noted, the call rests on the fitted dose curve; in most records, active means well fitted curve in the direction sought with a large enough effect; inconclusive means small, poorly fitted or top-dose-only effect, or another doubt; inactive means no such curve, though single readings can be large; an effect the other way counts as inactive or inconclusive.

SMILES	ATXN viability	PINK1 modulator	ATXN2 expr inh	IL-1B inflam inh	SW480 rereplic	MCF10A rereplic
CCCCCCCCN1C(=O)[C@H](CC(=O)NCCCC)C[C@@]2(C(=O)OC)CCCCC=C12	28.2µM	.	.	/	/	/
Cc1noc(/C=C/c2cccnc2)c1[N+](=O)[O-]	?	.	?	-93.9	?	?
Cn1c(=O)c([N+](=O)[O-])c(N2CCSCC2)c2ccccc21	.	.	.	.	.	.
COc1ccccc1C(=O)Oc1c(Sc2ccccc2)c(C)nn1-c1ccccc1	11µM	.	?	/	/	/
c1ccc2c3c([nH]c2c1)C(C1CCCCC1)N(Cc1ncc[nH]1)CC3 (centres undefined)	.	?	.	-87	.	.
CCC(Sc1nc2nccnc2c(=O)n1Cc1ccc(OC)cc1)C(=O)NC1CCCCC1 (centres undefined)	/	.	/	/	/	/
Cc1ccc(C)c(CN2C(=O)c3ccccc3S(=O)(=O)c3ccc(C(=O)N4CCN(c5ccccn5)CC4)cc32)c1	/	.	/	/	/	/
F[B-](F)(F)c1cc2cc(Br)ccc2s1	.	.	.	-62.1	.	.
Cc1ccc(-c2nc3cccnc3s2)cc1NC(=O)Cc1ccccc1	.	.	.	/	/	/
Cc1cccc(C)c1N/C=C/c1onc(C)c1[N+](=O)[O-]	.	39.8µM	.	.	.	.
CCC[C@@H](C=O)NC(=O)[C@H](CC(C)C)NC(=O)[C@H](CC(C)C)NC(=O)OCc1ccccc1	/	/	1.5µM	/	/	/
Cn1c(=O)c2c(nc(N3CCOCC3)n2Cc2ccc(Br)cc2)n(C)c1=O	.	.	.	/	/	/
CCOC(=O)c1ccc(NC(=O)CC2C(=O)N(c3ccccc3)C(=O)N2C2CCCCC2)cc1 (centres undefined)	?	.	.	/	/	/
CCOC(=O)Cn1cc(/C=C/[N+](=O)[O-])c2ccccc21	/	.	/	-51	21µM	?
COCCNC(=O)c1cc(-c2ccc(-c3ccccc3)cc2)nc2ccccc12	.	.	.	-65.6	?	?
Cc1ccc(-c2cc(C(=O)NCc3ccccn3)c3ccccc3n2)cc1C	.	.	.	.	?	5.8µM
COc1ccc(COCC(O)CN(Cc2ccco2)Cc2ccccc2O)cc1 (centres undefined)	.	.	.	.	.	.
O=C(NCC(c1ccco1)N1CCCC1)c1cn(-c2ccccc2)nc1-c1ccc(F)cc1 (centres undefined)	.	.	.	.	?	21µM
COc1ccc(NC(=O)CN(C)C(=O)c2ccccc2OCC(=O)Nc2cccc(C(F)(F)F)c2)cc1	.	.	.	.	.	.
COc1cc2cc3c(N)c(C(=O)NCc4ccco4)sc3nc2cc1OC	.	.	.	-58	.	.
COc1ccc(-n2c(Cc3ccccc3)nnc2SCc2nc(-c3cccs3)no2)cc1	?	.	?	/	/	/
COc1cc(OC)c(/C=N/n2c(C)nnc2C)c(OC)c1	.	.	.	.	.	26µM
Cn1c(=O)n(C)c2cc(NS(=O)(=O)c3ccc(C(C)(C)C)cc3)ccc21	.	.	.	.	.	.
CCCN1Cc2cccc(C(=O)Nc3ccc(OC)cc3OC)c2C1=O	.	.	.	/	/	/
Clc1ccc(CNCCCSc2ncccn2)cc1Cl	.	.	.	-62	.	.
SMILES	ATXN viability	PINK1 modulator	ATXN2 expr inh	IL-1B inflam inh	SW480 rereplic	MCF10A rereplic
COCCNC(=S)N(CCc1c(C)[nH]c2ccc(Cl)cc12)Cc1cccs1	?	?	?	-92.3	?	?
CS(=O)(=O)N(Cc1ccccc1)c1ccc(C(=O)Nc2ccc(Cl)cc2)cc1	32µM	.	?	/	/	/
CC(NC(=O)COC(=O)C1CCN(c2ccc(C(F)(F)F)cn2)CC1)c1ccc(F)cc1 (centres undefined)	.	.	/	.	.	.
CC(=O)Nc1cccc(-n2c(=O)n(C3CC3)c(=O)c3c(Nc4ccc(I)cc4F)n(C)c(=O)c(C)c32)c1	/	/	.	/	/	/
CSc1cccc(Nc2cc(C(=O)NCCCN(Cc3ccccc3)C(C)C)c3ccccc3n2)c1	?	.	25µM	/	/	/
Cc1ccc(S(=O)(=O)N(Cc2nc(-c3cccc(C)c3)no2)C2CCCCC2)cc1	/	.	/	/	/	/
O=C(CN1CCCCC1)NC(=O)NC1CCCC1	.	.	.	.	.	.
CN(CCO)c1ccc(C=NNc2ccc([N+](=O)[O-])cc2S(=O)(=O)Nc2ccccc2C(=O)O)cc1	.	.	.	.	?	?
CCc1cccc(NC(=O)Cn2cc(C(=O)c3ccncc3)c(=O)c3cc(C)c(C)cc32)c1	/	.	/	/	/	/
COc1ccccc1NC(=O)Cc1csc(NC(=S)Nc2ccccc2)n1	?	.	.	.	2.6µM	?
CCn1c(SCC(=O)NCc2ccc3c(c2)OCO3)nnc1-c1cccs1	.	.	.	.	.	.
Cc1cc(NC(=O)CS(=O)(=O)c2cn(Cc3ccccc3Cl)c3ccccc23)no1	.	.	.	.	.	?
COc1cc(/C=C2\CC/C(=C\c3ccc(OCCO)c(OC)c3)C2=O)ccc1OCCO	.	.	.[11.3 µM]	-77	.	?
O=C(CN1C(=O)/C(=C/c2ccc(Cl)cc2)SC1=S)NC1C=CS(=O)(=O)C1 (centres undefined)	?	.	/	.	?	.
Cc1ccccc1NC(=O)CSc1nc(-c2ccccc2)cn1-c1ccccc1F	?	.	?	/	/	/
Cc1cc(OCCCn2c(CCNC(=O)C3CCCCC3)nc3ccccc32)ccc1Cl	/	.	/	/	/	/
Oc1ccc(Cl)cc1-c1cc(-c2ccccc2Cl)[nH]n1	.	.	.	.	?	.[0.0737 µM]
O=S(=O)(c1cnc(Cl)c(Br)c1)N1CCCCCC1	.	.	.	-103.7	.	?
CN(C)CCCN(C(=O)c1ccc(C(=O)c2ccccc2)cc1)c1nc2cc3c(cc2s1)OCCO3	.	.	.	-63.6	.	.
COc1ccc2c(c1)CCc1cnc(-n3ncc(C(=O)NCCCN4CCOCC4)c3C)nc1-2	.	.	/	/	/	/
CCSc1nnc(NS(=O)(=O)c2ccc(C)cc2)s1	.	.	.	.	.	.

Source: PubChem (National Center for Advancing Translational Sciences (NCATS))
